Source: the supplement of paper PMC12024424
Counter-ions that a name gives are not always drawn.

What follows are molecules tested on Staphylococcus aureus Sa2 (MRSA, cystic fibrosis isolate) (assay: growth reduction vs untreated control (OD550); higher = stronger antibacterial activity). Conditions: 0.1 mM; 24 h.
Experimental: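 Single-dose screen of the MedChem Express Drug Repurposing Library (0.1 mM, 1% DMSO) against planktonic MRSA S. aureus Sa2 (CF isolate) in TSB in 96-well plates, 37 °C aerobic, 24 h. Assays were run in triplicate and repeated twice.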

SMILES | growth reduction [%]
Cc1cccc(Nc2ccccc2C(=O)O)c1C [Mefenamic acid] | 97.3
C#C[C@]1(O)CC[C@H]2[C@@H]3CCc4cc(OC5CCCC5)ccc4[C@H]3CC[C@@]21C [Quinestrol] | 100
OC1(c2ccc(Cl)c(C(F)(F)F)c2)CCN(CCCC(c2ccc(F)cc2)c2ccc(F)cc2)CC1 [Penfluridol] | 100
CC(=O)Oc1cc(C)c(OC(C)=O)c2ccccc12 [Vitamin K4] | 95.5
CCCCCCCCCCCCCCCCOP(=O)([O-])OCC[N+](C)(C)C [Miltefosine] | 100
CCCCc1oc2ccccc2c1C(=O)c1cc(I)c(OCCN(CC)CC)c(I)c1 [Amiodarone (hydrochloride)] | 100
Cc1cc(Nc2ncnc3ccc(NC4=NC(C)(C)CO4)cc23)ccc1Oc1ccn2ncnc2c1 [Tucatinib] | 91.9
CC(=O)OC[C@H]1O[C@@H]([S-])[C@H](OC(C)=O)[C@@H](OC(C)=O)[C@@H]1OC(C)=O.CCP(CC)CC.[Au+] [Auranofin] | 99.9
C[C@H](Nc1cc(-c2cnn(C)c2)cc(Nc2cnccn2)n1)c1ccc(F)cc1 [Ilginatinib] | 100
CC[C@H](C)C(=O)O[C@H]1C[C@@H](C)C=C2C=C[C@H](C)[C@H](CC[C@@H]3C[C@@H](O)CC(=O)O3)[C@H]21 [Lovastatin] | 100
Cc1noc(-c2ccc(-c3ccc(C4(C(=O)O)CC4)cc3)cc2)c1NC(=O)O[C@H](C)c1ccccc1 | 100
O=C(OCC(O)CO)c1ccccc1Nc1ccnc2cc(Cl)ccc12 (stereo not given) [Glafenine] | 100
COc1cccc2c1C(=O)c1c(O)c3c(c(O)c1C2=O)C[C@@](O)(C(=O)CO)C[C@@H]3O[C@H]1C[C@H](N)[C@H](O)[C@H](C)O1 [Doxorubicin (hydrochloride)] | 96.1
CCc1cc(-c2noc(-c3cc(OC)nc(C4CCCC4)c3)n2)cc(C)c1OC[C@@H](O)CO [Cenerimod] | 100
CC(C)c1cc(Oc2c(Br)cc(NC(=O)CC(=O)O)cc2Br)ccc1O [Eprotirome] | 99.3
Nc1ccc2cc3ccc(N)cc3nc2c1 [Proflavine (hemisulfate)] | 100
C=C[C@@](C)(/C=C/c1ccc(O)cc1)CCC=C(C)C [Bakuchiol] | 100
Cc1ccc(-c2c(C(=O)CCl)n(CCCO)c3ncnc(N)c23)cc1 | 99.8
O=c1[nH]cnc2c1cnn2[C@@H]1O[C@H](CO)[C@@H](O)[C@H]1O [Allopurinol riboside] | 99.9
COc1cc2/c(=N/c3ccc(Br)cc3F)nc[nH]c2cc1OCC1CCN(C)CC1 [Vandetanib] | 100
C=C[C@@H]1C[C@]1(NC(=O)[C@@H]1C[C@@H]2CN1C(=O)[C@H](C(C)(C)C)NC(=O)O[C@@H]1C[C@H]1CCCCCc1nc3ccc(OC)cc3nc1O2)C(=O)NS(=O)(=O)C1CC1 [Grazoprevir potassium salt] | 97.2
CC(C)(C)C#Cc1cc(N(C(=O)[C@H]2CC[C@H](C)CC2)[C@H]2CC[C@H](O)CC2)c(C(=O)O)s1 [Lomibuvir] | 91.1
CCc1oc2ccccc2c1C(=O)c1cc(Br)c(O)c(Br)c1 [Benzbromarone] | 100
Cn1cc(-c2ccncc2)c(-c2ccc(OCc3ccc4ccccc4n3)cc2)n1 [Mardepodect (hydrochloride)] | 100
CCCCCCCCCCCCCCCC[N+](C)(C)CCN(Cc1ccc(OC)cc1)c1ncccn1 [Thonzonium (bromide)] | 100
CCC(c1ccccc1)c1c(O)c2ccccc2oc1=O (stereo not given) [Phenprocoumon] | 94.6
CNCCC(Oc1ccc(C(F)(F)F)cc1)c1ccccc1 (stereo not given) [Fluoxetine (hydrochloride)] | 100
CCCCCCCCCCCC1=C(O)C(=O)C=C(O)C1=O [Embelin] | 100
CO[C@H](C(=O)[C@@H](O)[C@@H](C)O)[C@@H]1Cc2cc3cc(O[C@H]4C[C@@H](O[C@H]5C[C@@H](O)[C@H](O)[C@@H](C)O5)[C@H](O)[C@@H](C)O4)c(C)c(O)c3c(O)c2C(=O)[C@H]1O[C@H]1C[C@@H](O[C@H]2C[C@@H](O[C@H]3C[C@](C)(O)[C@H](O)[C@@H](C)O3)[C@@H](O)[C@@H](C)O2)[C@H](O)[C@@H](C)O1 [Plicamycin] | 99.6
Oc1c(Br)cc(Br)c2cccnc12 [Broxyquinoline] | 100
